Experimental data from PubChem BioAssay (Tox21).
Where “and” joins values, the source holds several entries; their conditions need not be identical. Equal values may be shown once. Records with an inconclusive call do not appear. A call without a number means that no potency is given here. Some structures have more than one record in an assay (separate samples or runs), and their calls can disagree. Calls of active or inactive are those of the source. Calls follow the shape of the dose curve; as a rule, active = well fitted activation curve with a large enough effect in the repeat runs; inconclusive = weak or mixed curves; inactive = flat fitted curve, though single readings scatter.

Assay: A CellTox Green Cytotoxicity Assay to monitor cytotoxicity in HEK293 cells - 8 hour (AID 1224884); also: nearly all actives have a fitted effect of over 35% in size
Conditions: CellTox Green fluorescence; series mostly up to 76.8 µM
Description: National Center for Advancing Translational Sciences [NCATS]
NIH Chemical Genomics Center [NCGC]
U.S. Environmental Protection Agency [EPA]
National Institutes of Environmental Health Sciences [NIEHS]
National Toxicology Program [NTP]
Cell-based models are critical for drug discovery. Determining the natural cytotoxic effects resulting from test compounds is an essential research activity. A CellTox Green Cytotoxicity Assay to monitor cytotoxicity in real time of continues cell culture during 40 hours of the compound treatment was used to screen Tox21 10K library compounds in Hek293 cells. CellTox Green Cytotoxicity Assay is a nonlytic, homogeneous, biofluorescent method to measure cytotoxicity in cell culture after experimental manipulation. The assay system uses a proprietary asymmetric cyanine dye that is excluded from viable cells but preferentially stains the dead cell's DNA. […] Viable cells produce no appreciable increases in fluorescence. Therefore, the fluorescence signal produced by the binding interaction with dead cell DNA is proportional to cytotoxicity.
The mixture of Hek293 cell suspension and reagents were dispensed at 600cells/6 ul/well in 1536-well tissue culture treated black solid bottom plates using a Multidrop dispenser. After the assay plates were incubated at a 37 C/5% CO2 incubator for 5 hours, 23 nL of compounds dissolved in DMSO, positive and negative controls was transferred to the assay plate by a pintool work station. The plates were incubated at 37 C for 40 hours. The fluorescence intensity were measured at 0h, 8h, 16h, 24h, 32h and 40h time points using ViewLux plate reader during compound treatment.
Potency is read from the fitted curve at half-maximal effect.

SMILES | Potency
O=C(O)c1cc(Oc2ccc(C(F)(F)F)cc2Cl)ccc1[N+](=O)[O-] | inactive
Cc1cccc(C)c1NC(=O)CN1CCCC1=O | inactive
OCc1ccco1 | inactive
N#CN=C(N)N | inactive
CC(=O)C1CCOC1=O (stereo not given) | inactive
C[C@]12CC[C@H](O)CC1=CC[C@@H]1[C@@H]2CC[C@]2(C)C(=O)CC[C@@H]12 | inactive
CN1C(=O)CCS(=O)(=O)C1c1ccc(Cl)cc1 (stereo not given) | inactive
CC(=O)/C=C/c1ccccc1 | inactive
CSc1nnc(C(C)(C)C)c(=O)n1N | inactive
Cc1cccc(N)c1C | inactive
O=C(O)C1C(C(=O)O)C2(Cl)C(Cl)=C(Cl)C1(Cl)C2(Cl)Cl (stereo not given) | inactive
CNC(=O)O/N=C/C(C)(C)S(C)(=O)=O | inactive
Cc1ccccc1N | inactive
Cc1cccc(N)c1 | inactive
CC[N+](=O)[O-] | inactive
CCOP(=S)(OCC)Oc1cc(C)nc(C(C)C)n1 | inactive
O=S(=O)(O)OOS(=O)(=O)O | inactive
CNC(=O)O/N=C/C(C)(C)S(C)=O (stereo not given) | inactive
COc1nc(NC(C)C)nc(NC(C)C)n1 | inactive
CC(C)c1cccc(C(C)C)c1O | inactive and 43.6 µM (active)

SMILES | Potency
O=[N+]([O-])c1cc([As](=O)(O)O)ccc1O | inactive
Cc1cc(Cl)ccc1OC(C)C(=O)O (stereo not given) | inactive
O=C(O)COc1ccccc1 | inactive
CN(C)CCC#N | inactive
OCCCCO | inactive
CNC(=O)O/N=C(\SC)C(=O)N(C)C | inactive
CN(C)C(=O)Nc1cccc(C(F)(F)F)c1 | inactive
OC[C@@H](O)[C@H]1O[C@@H]2O[C@H](C(Cl)(Cl)Cl)O[C@@H]2[C@H]1O | inactive
CCOC(=O)CC(SP(=O)(OC)OC)C(=O)OCC (stereo not given) | inactive
N#Cc1cccc(C#N)c1 | inactive
CCCCC(CC)C(=O)Cl (stereo not given) | inactive
Nc1ncc([N+](=O)[O-])s1 | inactive
Nc1cc(Cl)cc(Cl)c1 | inactive
Nc1cccc(Cl)c1 | inactive
Clc1cnc(Oc2ccc(Oc3ncc(Cl)cc3Cl)cc2)c(Cl)c1 | inactive and 34.7 µM (active)
Nc1ccc(N)cc1 | inactive
COP(=S)(OC)SCN1C(=O)c2ccccc2C1=O | inactive
C=CC(=O)OCCCCCC(C)C | inactive
COc1cc(-c2ccc(N)c(OC)c2)ccc1N | inactive
Nc1nc(N)nc(NC2CC2)n1 | inactive
